Screening data (PubChem)
RORg inh: blocks mouse ROR gamma transcriptional activity | P51450 | Drosophila S2 Gal4-RORgamma UAS-luciferase reporter, 20 h | Potency, µM (titrated, usually from 53.6 µM), for the others: top-dose activity change, negative = inhibition, most hits filed as inhibitors | hit rate 5.4% among 310,000 | AID 2551; note: nearly all actives have a fitted effect of over 60% in size
Target sequence (P51450 whole entry, looked up, the tested form may be a part): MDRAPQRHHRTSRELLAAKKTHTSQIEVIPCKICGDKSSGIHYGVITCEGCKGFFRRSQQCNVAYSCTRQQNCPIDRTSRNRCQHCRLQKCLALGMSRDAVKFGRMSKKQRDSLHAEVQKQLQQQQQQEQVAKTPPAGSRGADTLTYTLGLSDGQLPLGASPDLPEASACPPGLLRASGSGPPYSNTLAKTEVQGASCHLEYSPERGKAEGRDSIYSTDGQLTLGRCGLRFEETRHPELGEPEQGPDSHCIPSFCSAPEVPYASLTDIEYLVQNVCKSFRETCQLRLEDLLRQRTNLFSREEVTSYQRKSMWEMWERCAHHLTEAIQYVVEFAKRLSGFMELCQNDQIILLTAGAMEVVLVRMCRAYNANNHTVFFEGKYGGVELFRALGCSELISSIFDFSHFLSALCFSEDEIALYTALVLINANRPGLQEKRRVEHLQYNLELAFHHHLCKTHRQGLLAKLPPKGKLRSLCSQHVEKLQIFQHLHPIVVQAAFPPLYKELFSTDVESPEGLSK
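Stable Schneider cell line, Gal4 DNA-binding domain fused to ROR gamma, UAS-luciferase. Cmpd 1 hr RT → CuSO4 700 uM final → 20 hr RT → luciferase reagent 10 min → luminescence.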
Luc counter: blocks Kinase-Glo luciferase, a counter-screen artifact; Q27757; Kinase-Glo luciferase, ATP luminescence, 8 min; Potency, µM (top dose mostly 38.3 µM), for inactives: top-dose activity change, negative = inhibition, usual class: inhibitors; hit rate 0.28% among 200,000; AID 1379; note: nearly all actives have a fitted effect of over 60% in size
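Compound is pinned into ATP-containing buffer (10 uM ATP, imidazole pH 7.2, 7 mM MgCl2). Kinase-Glo luciferase reagent is then added. Light output is recorded following an 8-min room-temperature incubation.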
VP16 counter: Gal4-VP16 reporter inhibition counter-screen | AID 2546 | hit rate 3.5% among 310,000 | Drosophila S2 Gal4-VP16 UAS-luciferase, luminescence, 20 h | Potency, µM (highest dose often 53.6 µM), for the others: top-dose activity, negative = inhibition, most hits filed as inhibitors;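 note: Gal4-VP16 expression switched on by copper sulfate through the metallothionein promoter; nearly all actives have a fitted effect of over 50% in size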
Starred values were filed as active, the others as inactive; ! = not active in a repeat; [ ] = another dose, or the depositor's remark. In the library only some 6.2% were active in any assay of this set; here they are far more common. Calls come from the whole dose curve; as a rule, active = well fitted curve in the direction sought with a large enough effect; inconclusive = small, poorly fitted or top-dose-only effect, or another doubt; inactive = no such curve, though single readings can be large; an effect the other way counts as inactive or inconclusive. % is set by controls: 0 for no effect and ±100 for the full control effect; potency is the fitted concentration of half-maximal effect.

CCOc1cc(CNCCc2ccc(S(N)(=O)=O)cc2)ccc1OCc1ccccc1 was read as RORg inh -20.3%, Luc counter -5.6% and VP16 counter -27.4%.
COc1cc(NC(=O)CN(C)C2CCCCC2)c(C)cc1[N+](=O)[O-] was read as RORg inh 16.8%, Luc counter 6.8% and VP16 counter -0.3%.
Cc1ccc(C(=O)O/N=C(\N)c2ccccn2)c(C)c1 was read as RORg inh inconclusive and VP16 counter 6.31µM*.
COc1cc(-c2noc(CCCC(=O)NCc3ccccc3)n2)cc(OC)c1OC was read as RORg inh 23.7%, Luc counter -5.8% and VP16 counter 3.0%.
Fc1ccccc1CNc1cc(Cl)cc(Cl)c1 was read as RORg inh inconclusive, Luc counter 1.3% and VP16 counter -19.2%.
`CC(=O)N1CCC2(CCCN(c3ccccc3)C2)CC1` gave RORg inh -9.2%, Luc counter -1.3% and VP16 counter 17.2%.
Cc1cc(C)nc(NS(=O)(=O)c2ccc(NC(=O)CCCN3C(=O)c4ccccc4C3=O)cc2)n1 was read as RORg inh 0.2%[10 µM], Luc counter 15.2% and VP16 counter -0.9%.
Screening Cc1cccc(NC(=O)c2cnccn2)c1 returned RORg inh 4.2% and VP16 counter -2.0%.
O=C(CN1CCN(S(=O)(=O)c2ccc(Br)cc2)CC1)N/N=C/c1ccncc1 was read as RORg inh 41.4% and VP16 counter -12.9%.
Screening Cc1nc2nc(CSc3ccc(Cl)cc3)cc(=O)n2[nH]1 returned RORg inh -22.3%, Luc counter -0.2% and VP16 counter 0.4%.
`O=C(NC(=S)Nc1ccccn1)c1ccc([N+](=O)[O-])cc1` gave RORg inh 5.01µM*, Luc counter -0.3% and VP16 counter 11.2µM*.
`COc1ccc(-n2ncc(N(C)n3cccc3)c(Cl)c2=O)cc1` gave RORg inh -52.4% and VP16 counter -8.7%.
CCOc1ccc(OCC)c(NC(=O)CSc2nc3ccccc3c(=O)n2C)c1 was read as RORg inh -15.1%, Luc counter -5.2% and VP16 counter 20µM*.
Screening COc1ccc(S(=O)(=O)NC(CC(=O)NCCc2ccc(OC)c(OC)c2)C(C)C)cc1 (stereo unspecified) returned RORg inh 18.7%, Luc counter 1.1% and VP16 counter -6.6%.
`O=Nc1ccc(NOC(=O)c2ccc(Br)cc2)cc1` gave RORg inh 20.2%, Luc counter -0.5% and VP16 counter 2.2%.
Cc1cc(C)cc(C(=O)Nc2ccc3[nH]c(=O)[nH]c3c2)c1 was read as RORg inh 0.5% and VP16 counter -7.1%.
COc1ccc(/C=C2\CCc3c2nc2ccccc2c3C(=O)O)cc1OC was read as RORg inh 8.91µM* and VP16 counter 11.2µM*.
CCOc1cc(NC(=S)NCC2CCCO2)c(OCC)cc1NC(=O)c1ccc(C)cc1 (stereo unspecified) was read as RORg inh 3.16µM*, Luc counter 1.5% and VP16 counter 3.98µM*.
`CCCCNc1c(C(=O)OCC)c(C)nc2c1cnn2CC` gave RORg inh 31.6µM*!, Luc counter -4.6% and VP16 counter inconclusive.
O=C(Nc1ccccc1C(=O)N/N=C/c1ccc(O)cc1)c1ccccc1 was read as RORg inh -39.6% and VP16 counter inconclusive.
COc1cccc(CN(C)C(=O)c2cc(COc3ccc4ncccc4c3)on2)c1 was read as RORg inh inconclusive, Luc counter 1.7% and VP16 counter 6.31µM*.
Screening Cc1cc(O)c(C(C[N+](=O)[O-])c2ccc(Cl)cc2Cl)c(=O)o1 (stereo unspecified) returned RORg inh 15.8µM*, Luc counter -1.0% and VP16 counter inconclusive.
For N#Cc1ccccc1NC(=O)CSc1nnc(-c2ccccc2)n1-c1ccccc1 the results were RORg inh 9.1%, Luc counter -2.4% and VP16 counter 19.0%.
For O=C1CC(c2ccc3c(c2)OCCO3)Oc2ccccc21 (stereo unspecified) the results were RORg inh -12.2% and VP16 counter -5.8%.
O=C(NCC1CCCO1)NC12CC3CC(CC(C3)C1)C2 (stereo unspecified) was read as RORg inh 8.0%, Luc counter 12.4% and VP16 counter 4.8%.
For OC(COc1ccc(Br)cc1)CN1CCN(c2ccccc2)CC1 (stereo unspecified) the results were RORg inh -12.2% and VP16 counter -10.0%.
Screening COc1cc(OC)cc(-c2nnc(Nc3nc4c(F)cccc4s3)o2)c1 returned RORg inh 0.708µM*, Luc counter 5.8% and VP16 counter 1.58µM*.
